# Results from PubChem BioAssay (NCATS).
# Several values for one entry are separate records, joined by “and”; a condition that tells them apart may be missing. Equal entries are not always repeated. Records with an inconclusive call do not appear. Where a call stands in place of a potency, no number is given. Some structures have more than one record in an assay (separate samples or runs), and their calls can disagree. Activity calls are given as the source filed them. Unless noted, calls follow the shape of the dose curve; as a rule, active = well fitted inhibition curve with a large enough effect; inconclusive = small, poorly fitted or top-dose-only effect; inactive = no such curve, though single readings can be large or run the other way.
# Target: Aldehyde dehydrogenase, mitochondrial (Homo sapiens) (UniProt P05091)
# Assay: qHTS for Inhibitors of the Aldehyde Dehydrogenase Family (ALDH2) Confirmatory screens (AID 2061303; active = well fitted inhibition curve with a large enough effect; title and protocol of this record describe different tests; also: nearly all actives have a fitted effect of over 45% in size; also: potency is read from the fitted curve at half-maximal effect)
# Conditions: ALDH inhibition qHTS; series mostly up to 45.4 µM
row,Compound,Potency
1,CCOC(=O)c1ncn2c1[C@@H]1CCCN1C(=O)c1cc(OC)ccc1-2,inactive
2,CN(N=O)c1cc(O)ccc1O,inactive
3,O=[N+]([O-])c1ccc2nc(N3CCNCC3)ccc2c1,398 nM (active) and 2.51 µM (active)
4,CN1CC[C@@]2(C)c3cc(OC(=O)Nc4ccccc4)ccc3N(C)[C@@H]12,inactive
5,Cc1ncc(CNC(=O)N(CCCl)N=O)c(N)n1,inactive

# Test system: not listed separately
# Assay: qHTS for Inhibitors of the Aldehyde Dehydrogenase Family (ALDH1A2, ALDH1A3, ALDH2, ALDH3A1) (AID 2061307); also: nearly all actives have a fitted effect of over 50% in size; as to potency: test system not described further here; potency is read from the fitted curve at half-maximal effect
# Conditions: ALDH inhibition qHTS; series mostly up to 50.3 µM
row,Compound,Potency
1,CCOC(=O)c1ncn2c1[C@@H]1CCCN1C(=O)c1cc(OC)ccc1-2,inactive
2,CN(N=O)c1cc(O)ccc1O,2.25 µM (active)
3,O=[N+]([O-])c1ccc2nc(N3CCNCC3)ccc2c1,14.1 µM (active) and 12.6 µM (active)
4,O=[N+]([O-])c1cc(O)c(O)c([N+](=O)[O-])c1,inactive
5,CN1CC[C@@]2(C)c3cc(OC(=O)Nc4ccccc4)ccc3N(C)[C@@H]12,8.96 µM (active)
6,Cc1ncc(CNC(=O)N(CCCl)N=O)c(N)n1,inactive

# Target: Retinaldehyde dehydrogenase 3 (Homo sapiens) (UniProt P47895)
# Assay: qHTS for Inhibitors of the Aldehyde Dehydrogenase Family (ALDH1A3) Confirmatory screens (AID 2061311); also: nearly all actives have a fitted effect of over 60% in size; also: potency is read from the fitted curve at half-maximal effect
# Conditions: ALDH inhibition qHTS; series mostly up to 46 µM
row,Compound,Potency
1,CCOC(=O)c1ncn2c1[C@@H]1CCCN1C(=O)c1cc(OC)ccc1-2,inactive
2,CN(N=O)c1cc(O)ccc1O,0.634 µM (active)
3,O=[N+]([O-])c1ccc2nc(N3CCNCC3)ccc2c1,10 µM (active)
4,CN1CC[C@@]2(C)c3cc(O)ccc3N(C)C12 (stereo partly specified),10.1 µM (active)
5,O=[N+]([O-])c1cc(O)c(O)c([N+](=O)[O-])c1,10.1 µM (active)
6,CN1CC[C@@]2(C)c3cc(OC(=O)Nc4ccccc4)ccc3N(C)[C@@H]12,inactive and 7.98 µM (active)
7,Cc1ncc(CNC(=O)N(CCCl)N=O)c(N)n1,inactive

# Target: Retinaldehyde dehydrogenase 3 (Homo sapiens) (UniProt P47895)
# Assay: qHTS for Inhibitors of the Aldehyde Dehydrogenase Family (ALDH1A3) Validation screen (AID 2061312); also: nearly all actives have a fitted effect of over 45% in size; also: potency is read from the fitted curve at half-maximal effect
# Conditions: ALDH1A3 enzyme inhibition qHTS validation, fluorescence; series mostly up to 42.4 µM
row,Compound,Potency
1,O=c1[nH]c2ccccc2n1CCCN1CCC(n2c(=O)[nH]c3cc(Cl)ccc32)CC1,inactive
2,NC1CC1c1ccccc1 (stereo unspecified),inactive
3,NC(=O)c1cc(N2CC2)c([N+](=O)[O-])cc1[N+](=O)[O-],inactive
4,CC(C)NP(=O)(NC(C)C)OP(=O)(NC(C)C)NC(C)C,inactive
5,O=C1C=CC(=O)C=C1,inactive
6,CN(N=O)c1cc(O)ccc1O,0.282 µM (active)
7,CC(C)c1cccc(C(C)C)c1O,inactive
8,NCCc1c[nH]c2ccc(C(N)=O)cc12,inactive
9,CC(C)=CCOc1c2occc2cc2ccc(=O)oc12,inactive
10,C[N+](C)(C)CC#CCN1CCCC1=O,inactive
11,O=S1(=O)N(CCN2CC=C(c3c[nH]c4cc(F)ccc34)CC2)c2cccc3c2N1CCC3,inactive
12,COc1ccc(C(=O)N2CCCC2=O)cc1,inactive
13,C[N+]1(C)C2CCC1CC(OC(=O)c1c[nH]c3ccccc13)C2 (stereo unspecified),inactive
14,NCCc1ccc(O)cc1,inactive
15,Cc1cccc(C)c1NC(=O)CN1CCCC1=O,inactive
16,CNCC(O)c1ccc(O)cc1 (stereo unspecified),inactive
17,NCC1(CC(=O)O)CCCCC1,inactive
18,CN(C(=O)Cc1ccc(Cl)c(Cl)c1)C(CN1CCCC1)c1cccc(OCC(=O)O)c1 (stereo unspecified),inactive
19,O=C(O)c1nn(Cc2ccc(Cl)cc2Cl)c2ccccc12,inactive
20,c1ccc2c(c1)OCC(C1=NCCN1)O2 (stereo unspecified),inactive

# Target: Retinal dehydrogenase 2 (Homo sapiens) (UniProt O94788)
# Assay: qHTS for Inhibitors of the Aldehyde Dehydrogenase Family (ALDH1A2) Confirmation screens (AID 2061314); also: nearly all actives have a fitted effect of over 65% in size; also: potency is read from the fitted curve at half-maximal effect
# Conditions: ALDH1A2 enzyme inhibition qHTS confirmation; series mostly up to 45.9 µM
row,Compound,Potency
1,CCOC(=O)c1ncn2c1[C@@H]1CCCN1C(=O)c1cc(OC)ccc1-2,inactive
2,O=[N+]([O-])c1ccc2nc(N3CCNCC3)ccc2c1,2.51 µM (active) and 6.31 µM (active)
3,CN1CC[C@@]2(C)c3cc(O)ccc3N(C)C12 (stereo partly specified),4.49 µM (active)
4,CN1CC[C@@]2(C)c3cc(OC(=O)Nc4ccccc4)ccc3N(C)[C@@H]12,inactive and 5.65 µM (active)

# Target: Aldehyde dehydrogenase 1A1 (Homo sapiens) (UniProt P00352)
# Assay: qHTS for Inhibitors of the Aldehyde Dehydrogenase Family (ALDH1A1) Confirmatory screens (AID 2061316); also: nearly all actives have a fitted effect of over 65% in size; also: potency is read from the fitted curve at half-maximal effect
# Conditions: ALDH inhibition qHTS; series mostly up to 47.3 µM
row,Compound,Potency
1,C[C@]12Cc3cn4c(nc3C=C1CCC1C2CC[C@@]2(C)[C@H]1CC[C@@]2(O)C#N)nc1ccccc14 (stereo partly specified),12.7 µM (active)
2,CCOC(=O)c1ncn2c1[C@@H]1CCCN1C(=O)c1cc(OC)ccc1-2,inactive
3,CN(N=O)c1cc(O)ccc1O,2.25 µM (active)
4,O=[N+]([O-])c1ccc2nc(N3CCNCC3)ccc2c1,15.9 µM (active)
5,Cc1ncc(CNC(=O)N(CCCl)N=O)c(N)n1,inactive

# Test system: not listed separately
# Assay: BET inhibitor-based combinations targeting novel dependencies in MECOM-rearranged (r) AML: SET-2 cell line (AID 2202231); also: nearly all actives have a fitted effect of over 35% in size
# Conditions: SET-2 AML cells viability, CellTiter-Glo luminescence, 48 h; viability: stronger effect = lower value, concentration not given here
# Procedure, shortened: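 Each compound was tested at eleven concentrations on cells seeded at 500/well. After two days' incubation, ATP-based luminescence reported viability; responses relative to DMSO and blank wells yielded AUC and cell-line-centred Z-AUC.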
row,Compound,viability
1,O=P1(N(CCCl)CCCl)NCCCO1 (stereo unspecified),114% (inactive)
2,O=c1[nH]c2ccccc2n1CCCN1CCC(n2c(=O)[nH]c3cc(Cl)ccc32)CC1,95.9% (inactive)
3,CC(C)c1cccc(C(C)C)c1O,105% (inactive)
4,COc1ccc(C(=O)N2CCCC2=O)cc1,119% (inactive)
5,Cc1cccc(C)c1NC(=O)CN1CCCC1=O,109% (inactive)
6,O=C(O)c1nn(Cc2ccc(Cl)cc2Cl)c2ccccc12,107% (inactive)

# Test system: not listed separately
# Assay: BET inhibitor-based combinations targeting novel dependencies in MECOM-rearranged (r) AML: MV-4-11 cell line (AID 2202233); also: nearly all actives have a fitted effect of over 45% in size; also: potency is read from the fitted curve at half-maximal effect
# Conditions: MV-4-11 AML viability, CellTiter-Glo luminescence, 48 h; series mostly up to 46 µM
# Procedure, shortened: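 First, 500 cells per well were seeded; next, drugs were pinned as 11-point doses; then plates sat 48 hr in the incubator; finally CellTiter-Glo was added and luminescence read, with AUC and Z-AUC computed.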
Compound,Potency,outcome
O=P1(N(CCCl)CCCl)NCCCO1 (stereo unspecified),inactive,–
CC(=O)c1c(O)c(C)c(O)c(Cc2c(O)c3c(c(C(=O)/C=C/c4ccccc4)c2O)OC(C)(C)C=C3)c1O,inactive,–
COc1ccc(C(=O)N2CCCC2=O)cc1,inactive,–
Cn1c(CCCC(=O)O)nc2cc(N(CCCl)CCCl)ccc21,10.5 µM (active),–
Cc1cccc(C)c1NC(=O)CN1CCCC1=O,inactive,–
CNCC(O)c1ccc(O)cc1 (stereo unspecified),inactive,–
NCC1(CC(=O)O)CCCCC1,–,inactive
O=C(O)c1nn(Cc2ccc(Cl)cc2Cl)c2ccccc12,inactive,–
